Drawing on PubChem BioAssay AID588334 (Broad Institute, 2011), this text covers activation for 72 compounds.

In all, about 300,000 compounds went through this assay and about 2,300 (0.77%) were called active. This is one part of a sample in which actives are shown more often than they occur.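 How the source made its calls: active means mean activation of at least 80% with every replicate also reaching 80%; inconclusive means mean reaches 80% but some replicate falls short; inactive means the rest.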

The experiment can be described thus: MITF-driven TRPM1 luciferase induction in melanoma cells – cell-based, SK-MEL-5, single point, primary screen (AID 588334).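 Further: 0% = neutral control wells and 100% = parthenolide positive control wells.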 The settings on record: SK-MEL-5 TRPM1-promoter luciferase, 24 h; at 12.5 µM; stronger effect = higher value; % of positive control, neutral wells = 0.
For `C=CC[C@@H](Cc1ccc(F)cc1)C(=O)OC[C@H]1CCCN1C(=O)[C@H](CC=C)CC(=O)N(CCO)Cc1ccccc1`, the activation is 12.6% (inactive).
Regarding `CCOc1cccc(C(=O)Nc2nnc(-c3cccs3)s2)c1`, the activation was 25.8% (inactive).
Take `CC(C)N(C(=O)[C@H]1C[C@H](CC(=O)NC(C)(C)C)C(=O)N2CCc3c([nH]c4ccc(Cl)cc34)[C@]12C)C(C)C`: the activation was -26.3% (inactive).
For `CC(C)c1ccc(NC(=O)Cn2ncc3ccccc32)cc1` the value was 93% (active); for `O=C(Cc1ccc(S(=O)(=O)N2CCOCC2)s1)Nc1ccc(Br)c(C(F)(F)F)c1`, 17.8% (inactive); for `Fc1ccc2cnc(-c3ccccc3)cc2c1`, 63.9% (inactive).
Consider `C/C(CC(=O)Nc1cccc(F)c1)=N\NC(=O)C(=O)NC1CCCCC1`, for which the activation was -5.94% (inactive).
To `O=C(NC1CCCCCC1)c1cccnc1Sc1ccc(Cl)cc1` belongs 6.6% (inactive); to `O=C(N[C@H]1C/C=C\C(c2cccc(F)c2)N(Cc2ccccc2)C(=O)C1)OCC1c2ccccc2-c2ccccc21` (some centres not stated), 20.8% (inactive); to `CC(C)OC(=O)CN1C(=O)C(=O)c2ccccc21`, -5.18% (inactive).
For `Nc1ccc(-c2nnc(-c3ccc(-c4ccccc4)cc3)o2)cc1` the value was 89.1% (active).
To `CCC1([N+](=O)[O-])COC(c2ccc(C(C)C)cc2)OC1` (configuration not stated) belongs 53.9% (inactive).
Take `c1ccc(CCc2nc(-c3ccncc3)no2)cc1`: the activation is 57.8% (inactive).
Take `CCc1c(Nc2ccccc2Cl)nc(N)[nH]c1=O`: the activation was 0.399% (inactive).
`N#CC(Cc1cc2ccccc2n1S(=O)(=O)c1ccccc1)OCc1ccccc1` (configuration not stated): the activation was -2.16% (inactive).
To `COc1ccc2nc(SCc3ccccc3)nc(C)c2c1` belongs 91.9% (active); to `Cc1ccc(Cn2c(C)c3cnn(CC(=O)NCCN4CCOCC4)c(=O)c3c2C)cc1`, -2.1% (inactive).
To `O=C(CC1SCCNC1=O)Nc1ccc(Cl)cc1` (configuration not stated) belongs 26.1% (inactive); to `COc1ccc(CN2CCN(C(=O)c3cc(C4CC4)nn3-c3ccccc3)CC2)cc1F`, -1.05% (inactive); to `CC(C)Cc1nnc(N)s1`, -14.5% (inactive).
For `O=C1COc2c1ccc(O)c2O` the value was 1.19% (inactive); for `CC(C)COC(=O)c1ccc(NC(=O)C2C3C=CC(C3)C2C(=O)O)cc1` (configuration not stated), 105% (active); for `CC[C@@H](C)[C@@H]1CN([C@@H](C)CN2CCC[C@H]2CN2C(N)=NC[C@H]2C(C)C)C(=N)N1CCc1ccc(Cl)c(Cl)c1`, 5.32% (inactive).
For the compound `O=C(NCCSc1ccccc1)c1ccco1`, the activation was 61.4% (inactive).
`CCOC(=O)c1ccc(NC(=O)CNC(=O)c2ccco2)cc1`: the activation was 7.02% (inactive).
To `Cc1cc(NC(=O)c2cc3ccccc3o2)no1` belongs -6.37% (inactive); to `CCc1ccccc1OCC(=O)Nc1ccc2c(c1)OCCO2`, 89.7% (active).
Consider `Cc1cccc(C)c1NC(=O)CNC(=O)c1ccc2c(c1)OCCO2`, for which the activation was 4.28% (inactive).
Turning to `CCCOc1ccc(C(=O)NCCc2ccccc2)cc1`, the activation was -2.06% (inactive).
To `O=C(NCCc1ccccc1)c1cccc(NC(=O)c2ccccc2)c1` belongs 20.5% (inactive); to `COCCOC(=O)c1[nH]c2c(c1C)C(=O)CC(c1ccc(OC)cc1)C2` (configuration not stated), 8.85% (inactive).
To `CCN(CC)S(=O)(=O)c1ccc(C)c(NC(=O)COc2ccc(Br)cc2Cl)c1` belongs -17.2% (inactive); to `Cc1nc2cc(NCc3cccs3)ccc2n1C`, 90.7% (active).
To `COc1cc(OC)c(C(=O)NNC(=O)c2ccccc2-n2cccc2)cc1OC` belongs 7.14% (inactive); to `CCCN(C(=O)CSc1nnc(N)s1)c1c(N)n(Cc2ccccc2)c(=O)[nH]c1=O`, -11.7% (inactive).
As to `COc1ccc(CCC(=O)Nc2ccc(Cl)c(S(=O)(=O)N3CCOCC3)c2)cc1OC`, the activation was -5.06% (inactive).
With `CC(C)=CCc1ccc(O)c(=O)cc1C(C)C`, the activation was -70.3% (inactive).
For `NS(=O)(=O)c1ccc(CCNC(=O)c2ccc(Cl)c(S(=O)(=O)N3CCCCCC3)c2)cc1` the value was -34.2% (inactive); for `Cc1ccccc1OCC(=O)Nc1ccc(N2CCN(C(=O)C(C)C)CC2)c(Cl)c1`, -59.2% (inactive); for `O=C(CC(=O)c1cccnc1)c1ccccc1`, 48% (inactive).
To `O=C(CC1Sc2ccccc2NC1=O)NNc1ccc(Cl)c(Cl)c1` (configuration not stated) belongs 9.23% (inactive); to `O=C(Cc1ccc(Cl)cc1)c1ccccc1`, 89.3% (active).
For `COc1ccc2[nH]c3c(c2c1)CCN1C(=O)C(CC(=O)NCc2cccc(C(F)(F)F)c2)C[C@H](C(=O)N2CCOCC2)[C@@]31C` (some centres not stated) the value was 2.71% (inactive); for `COc1ccc(/C=N/Nc2nc3ccccc3o2)cc1OC`, 56.1% (inactive).
Turning to `Cc1nnsc1C(=O)N/N=C/c1cccc(C(F)(F)F)c1`, the activation is 15.6% (inactive).
To `Cc1cccc(NC(=O)COc2ccc(Br)cc2C)n1` belongs 198% (active); to `Cc1cc2c(cc1C)NC1(C[C@H]3CCC(=O)N4CC[C@@H](C1)[C@@H]34)C(=NC(C)(C)CC(C)(C)C)N2` (some centres not stated), -10% (inactive).
As for `O=C(NCCC(=O)N1O[C@@H]2C=C[C@H]1C2)OCC1c2ccccc2-c2ccccc21`, the activation is 12.3% (inactive).
To `COC(=O)[C@@H]1CCCN1C(=O)c1cc(COc2cccc3cccnc23)on1` belongs -6.69% (inactive).
To `COc1ccc(CCNC(=O)c2ccccc2OCc2ccccc2)cc1` belongs -7.11% (inactive); to `O=C(Nc1ccccc1)c1ccc2c(c1)OCCCO2`, 24.5% (inactive).
For `Cc1ccc2sc(NNC(=O)c3ccc4c(c3)OCCO4)nc2c1C` the value was -0.623% (inactive).
Take `CN(c1ccc(C(=O)NCCC2=CCCCC2)cc1)S(C)(=O)=O`: the activation was 45.6% (inactive).
To `CCC(=O)Oc1cccc(C(=O)Nc2ccc(-c3nnc(-c4ccco4)o3)cc2)c1` belongs 85.5% (active); to `Cc1cccc(NC(=O)Nc2cccc(Oc3c(F)c(F)c(F)c(F)c3F)c2)c1`, 16.2% (inactive); to `CC(C)(C)OC(=O)N(Cc1ccccc1)Cc1ccc(OCc2cccc(NC(=O)c3ccccc3)c2)cc1`, -13.4% (inactive).
For `O=C(CSc1ccc(-c2ccco2)nn1)Nc1cccc(F)c1` the value was 13.2% (inactive); for `CS(=O)(=O)N1CCc2cc(C(=O)Nc3ccccc3Br)ccc21`, 85.3% (active); for `O=C(/C=C/Nc1ccccc1)c1cnc(-c2ccccc2)s1`, 37.6% (inactive).
As to `N#CC(=C1CCCC1)c1nc(-c2ccc(Cl)cc2)cs1`, the activation was 91.3% (active).
For `CCCc1nc(SCC(=O)Nc2ccc(S(=O)(=O)N(C)C)cc2)c2ccccc2n1` the value was -0.188% (inactive); for `Cc1occc1C(=O)NNC(=S)NCC(C)C`, -2.13% (inactive).
On to `Cn1cc(C2OC(=O)c3ccccc32)c2ccccc21` (configuration not stated), for which the activation was -10.6% (inactive).
To `C=C(C)C(=O)Nc1cccc(C(C)=O)c1` belongs 5.72% (inactive); to `O=C(Cc1nc2ccccc2[nH]c1=O)c1ccc(Cl)cc1`, 50.8% (inactive); to `Cc1ccc(C(=O)Nc2nnc(-c3cccs3)s2)cc1C`, 87.8% (active).
Turning to `O=C(Nc1nc(-c2ccc(-c3ccccc3)cc2)cs1)c1cnccn1`, the activation is 1.68% (inactive).
To `COc1cc(C(=O)OCc2cc(=O)n3ccsc3n2)ccc1OC(C)C` belongs 25% (inactive).
Regarding `Cc1ccc2nc(N3CCN(C(=O)c4ccco4)CC3)sc2c1`, the activation is 103% (active).
For `Cc1ccc(NC(=S)Nc2ncccc2C)c(C)c1` the value was 92.2% (active); for `O=C(COC(=O)c1ccco1)NCc1ccc(Cl)cc1`, -14.2% (inactive).
For `COc1ccc(Nc2nnc(C)c3ccccc23)cc1` the value was 24.4% (inactive).
